Compounds with a hit are over-represented: about 0.47% of the library has one in this group of screens.
AID inhibitor: activation induced cytidine deaminase inhibition; Q9GZX7; Potency, µM (titrated, usually from 115 µM), hits mostly inhibitors; AID deamination FRET fluorescence, UDG-coupled, 4 h; 91,000 compounds, 0.32% hits; AID 1347428; also: nearly all actives have a fitted effect of over 25% in size
Target sequence (Q9GZX7 whole entry, looked up): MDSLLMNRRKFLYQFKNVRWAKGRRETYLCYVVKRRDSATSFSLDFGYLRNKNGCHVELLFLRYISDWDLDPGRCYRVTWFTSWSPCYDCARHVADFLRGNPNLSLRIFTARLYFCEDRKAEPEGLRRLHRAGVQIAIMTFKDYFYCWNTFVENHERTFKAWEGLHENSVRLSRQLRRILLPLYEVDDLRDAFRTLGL
UDG counterscr: counter-screen for AID inhibitors: uracil-DNA glycosylase inhibition; AID 1347430; Potency, µM (series often up to 115 µM), inactives show top-dose activity change, negative = inhibition, usual class: inhibitors; 91,000 compounds, 0.14% hits; FRET deamination/UDG coupled assay, UDG read, 4 h; also: nearly all actives have a fitted effect of over 65% in size
* marks the source's active call; other numbers are inactive results; [ ] = remark or other dose. Calls follow the shape of the dose curve; as a rule, active = well fitted curve in the direction sought with a large enough effect; inconclusive = small, poorly fitted or top-dose-only effect, or another doubt; inactive = no such curve, though single readings can be large; an effect the other way counts as inactive or inconclusive. % is scaled to controls: 0 for no effect and ±100 for the full control effect; potency is read from the fitted curve at half-maximal effect.

`CSc1ccc(C(C)NC(=O)C2CC=CCC2)cc1` (stereo unspecified) gave AID inhibitor inactive and UDG counterscr -2%.
For O=C(NC1CCS(=O)(=O)C1)c1n[nH]c(=O)c2ccccc12 (stereo unspecified) the results were AID inhibitor inactive and UDG counterscr -14%.
`COCCCNCc1c2ccccc2c(Cl)c2ccccc12` gave AID inhibitor inactive and UDG counterscr -9%.
Nc1ccccc1C(=O)NCCc1ccccc1 was read as AID inhibitor inactive and UDG counterscr -1%.
Screening O=C1C(SCCO)=C(SCCO)C(=O)c2ccccc21 returned AID inhibitor 11µM* and UDG counterscr -10%.
Screening CCS(=O)(=O)c1nc(-c2ccc(F)cc2)cc(C(F)(F)F)n1 returned AID inhibitor inactive and UDG counterscr 1%.
For C=CCNc1nc(-c2cc(C)n(-c3c(C)n(C)n(-c4ccccc4)c3=O)c2C)cs1 the results were AID inhibitor inactive and UDG counterscr 17%.
Screening Cc1ccc(NC(=O)c2cccc(NC(=O)NC(C)C)c2)cc1Cl returned AID inhibitor inactive and UDG counterscr 0%.
`Cc1ccc(C)c(N2CCN(CCCNC(=O)c3cnn(-c4cccc(Cl)c4)c3C3CCN(C(=O)OC(C)(C)C)CC3)CC2)c1` gave AID inhibitor 35µM* and UDG counterscr -20%.
CC(C)Cc1ccc(C(C)NC(=O)C(Cc2ccccc2)NC(=O)c2ccccc2)cc1 (stereo unspecified) was read as AID inhibitor inactive and UDG counterscr -14%.
Screening CCOC(=O)c1cc(-c2ccccc2)sc1NC(=O)CCN1CCN(C)CC1 returned AID inhibitor inactive and UDG counterscr -7%.
For N#Cc1nc(COc2ccc(Br)cc2)oc1NCc1ccco1 the results were AID inhibitor inactive and UDG counterscr -1%.
Screening Cc1cccc(N2CCN(c3ncnc4onc(-c5ccc(F)cc5)c34)CC2C)c1 (stereo unspecified) returned AID inhibitor inconclusive and UDG counterscr 79µM*.
Screening CC(C)(Sc1ccc(CCN(CCCCC2CCCCC2)C(=O)NC2CCCCC2)cc1)C(=O)O returned AID inhibitor 89µM* and UDG counterscr 0%.
For S=C(NCCCc1ccccc1)Nc1ccc(Br)cc1Cl the results were AID inhibitor inactive and UDG counterscr 9%.
Screening NNCCc1ccccc1 returned AID inhibitor 45µM* and UDG counterscr 32µM*.
Screening COc1ccc2c(c1)Cc1sc(NC(=O)c3ccc(Cl)cc3)nc1-2 returned AID inhibitor 32µM* and UDG counterscr -12%.
Screening Cc1ccn2c(Nc3ccccc3)c(-c3c[nH]c4ccccc34)nc2c1 returned AID inhibitor inactive and UDG counterscr 6%.
`CCOCCCNc1nc2c(c(=O)[nH]c(=O)n2C)n1Cc1ccccc1Cl` gave AID inhibitor inactive and UDG counterscr -11%.
`CC(C)NCC(O)c1cc(O)cc(O)c1` (stereo unspecified) gave AID inhibitor inactive and UDG counterscr 2%.
For CCOc1ccccc1N1CC(c2nc3ccccc3n2CCCCOc2ccccc2)CC1=O (stereo unspecified) the results were AID inhibitor inactive and UDG counterscr -15%.
COc1ccc(-n2cnc3c2NC(=O)CC3c2cccnc2)cc1 (stereo unspecified) was read as AID inhibitor inconclusive and UDG counterscr -2%.
CCCCC1CCC(C(=O)N2CC(=O)Nc3ccc(F)cc3C2c2ccc(F)cc2)CC1 (stereo unspecified) was read as AID inhibitor 35µM* and UDG counterscr -23%.
Screening Cn1cnc2c1c(=O)n(CCCSCc1ccc(Br)cc1)c(=O)n2C returned AID inhibitor inactive and UDG counterscr -16%.
`COc1cccc(CNC(=O)c2oc3c(c2C)-c2nn(Cc4cccc(Cl)c4)cc2CC3)c1OC` gave AID inhibitor 79µM* and UDG counterscr -16%[57.5 µM].
CCOc1ccc(-n2c(SCc3nc(-c4ccccc4C)no3)nnc2-c2ccccc2)cc1 was read as AID inhibitor inactive and UDG counterscr 8%.
Screening O=C(Nc1cccc(F)c1)c1cccn2c(-c3ccc(F)cc3)nnc12 returned AID inhibitor inactive and UDG counterscr 4%.
C=C(C)C1CCC2(COC(=O)CCC(=O)O)CC[C@]3(C)C(CCC4[C@@]5(C)CCC(OC(=O)CCC(=O)O)C(C)(C)C5CC[C@]43C)C12 (stereo partly specified) was read as AID inhibitor 28µM* and UDG counterscr 8%.
For CC(=O)Oc1ccc2c(C)c(CC(=O)NC3CCCCCC3)c(=O)oc2c1OC(C)=O the results were AID inhibitor inactive and UDG counterscr -5%.
Screening COc1ccc(-c2nn(-c3ccccc3)cc2C2NC(=O)NC(C)=C2C(=O)OC(C)C)cc1OC (stereo unspecified) returned AID inhibitor inconclusive and UDG counterscr -7%.
For COc1ccc(S(=O)(=O)N(CC(=O)NC(C)c2ccccc2)c2ccc(C)cc2)cc1OC (stereo unspecified) the results were AID inhibitor 45µM* and UDG counterscr inconclusive.
For CCOc1ccccc1NC(=O)C(C)Sc1nc(-c2ccccc2)c(C#N)c(=O)[nH]1 (stereo unspecified) the results were AID inhibitor 35µM* and UDG counterscr 7%.
For CCC1=Nc2cc(C(=O)NCc3ccccc3Cl)ccc2Sc2ccc(C)cc21 the results were AID inhibitor inactive and UDG counterscr -6%.
For COc1ccccc1C(=O)Nc1ccc(OCc2cc(=O)n3cccc(C)c3n2)cc1 the results were AID inhibitor inactive and UDG counterscr 9%.
`CCOc1ccc(CCNC(=O)c2nc(-c3cccc(F)c3)n3c2CCCCC3)cc1OCC` gave AID inhibitor 18µM* and UDG counterscr inconclusive.
For O=C(CSc1ncnc2nc(N3CCOCC3)sc12)Nc1cc(C(F)(F)F)ccc1Cl the results were AID inhibitor inactive and UDG counterscr -2%.
Screening C/C(CCc1oc2ccc(Br)cc2c1-c1ccc(C)o1)=N\O returned AID inhibitor inactive and UDG counterscr -7%.
For Cc1ccc(S(=O)(=O)Cc2ccc(C(=O)N3CCN(c4cccc(C)c4C)CC3)o2)cc1 the results were AID inhibitor inconclusive and UDG counterscr -12%.
Screening CC(C)Cn1c(SCC(=O)c2ccc(C#N)cc2)nnc1-c1ccccc1 returned AID inhibitor inactive and UDG counterscr -3%.
CC(C)Oc1ccc(C(=O)NCCc2csc(-c3cccc(F)c3)n2)cc1 was read as AID inhibitor 45µM* and UDG counterscr 0%.
`CCc1ccc(CNC(=O)C(CC)n2nc(C)c3c(C)n(-c4ccccc4)nc3c2=O)cc1` (stereo unspecified) gave AID inhibitor 71µM* and UDG counterscr -20%.
c1ccc(CSc2nc3ccccc3s2)cc1 was read as AID inhibitor inactive and UDG counterscr 2%.
For CCOC(=O)N1CCc2c(sc3c2c(=O)n(-c2ccc(CC)cc2)c(=O)n3Cc2cccc(Cl)c2)C1 the results were AID inhibitor inactive and UDG counterscr -5%[57.5 µM].
`Cc1c(C(=O)OC(C)C#N)oc2c1ccc1ccccc12` (stereo unspecified) gave AID inhibitor inactive and UDG counterscr 0%.

Screening results from PubChem BioAssay.
